“And” between values parts separate entries of the source, which are not always exact repeats. Equal entries are not always repeated. Some structures have more than one record in an assay (separate samples or runs), and their calls can disagree. The source made the active and inactive calls. Rule for the calls: active = hit-call score of the fitted dose curve at least 0.9, where 1 is the maximum; inactive = score below 0.9.
read-out: Interleukin-1 alpha (IL1a), IL1A (gene 3552); test: BSK_LPS_IL1a: BioMAP Diversity Plus: LPS Assay for Interleukin-1 alpha (IL1a) Biomarker Activity (AID 2283080); details: primary human HUVEC with PBMC; actives raise or lower the signal
Description: BSK_LPS is a cell-based, multiplexed-readout assay that uses umbilical vein endothelium and peripheral blood mononuclear cells, a human vascular primary cell co-culture, with measurements taken at 24 hours after chemical dosing in a 96-well plate.BSK_LPS_IL1a is an assay component measured in the BSK_LPS assay. It measures IL-a antibody related to regulation of gene expression using ELISA technology.Data from the assay component BSK_LPS_IL1a was analyzed into 1 assay endpoint. This assay endpoint, BSK_LPS_IL1a, was analyzed with bidirectional fitting relative to DMSO as the negative control and baseline of activity. Using a type of binding reporter, gain or loss-of-signal activity can be used to understand changes in the signaling as they relate to the gene IL1A. Furthermore, this assay endpoint can be referred to as a primary readout, because this assay has produced multiple assay endpoints where this one serves a signaling function. To generalize the intended target to other relatable targets, this assay endpoint is annotated to the cytokine intended target family, where the subfamily is interleukins.
The levels of cell surface (or secreted, indicated by the prefix "s") biomarker endpoints were measured by ELISA. Overt cytotoxicity to cells in confluent adherent cultures (all systems other than the BT system) was assessed by measuring total protein levels using sulforhodamine B (SRB) staining in parallel cultures at the time of biomarker measurements, indicated as SRB endpoints. For proliferation assays for adherent cell types, individual cell types are cultured at sub-confluence and relative cell numbers quantified by SRB staining at time points optimized for each system (48 h: 3C and CASM3C systems; 72 h: BT and HDF3CGF systems; 96 h: SAg system). SRB was performed by staining cells with 0.1% SRB after fixation with 10% TCA and reading wells at 560 nm.Viability and proliferation of PBMC (T cells) was quantified by Alamar Blue reduction for the SAg and BT systems. For PBMC viability (referred to as PBMC Cytotoxicity within the assay endpoint names), cells were plated (75,000/well in a 96-well plate) and then chemical samples added for 1 h before addition of activators, SEB and TSST-1 (20 ng/mL final concentration each). Cells were incubated for 90 h. Then, Alamar Blue (20 uL/well) (Invitrogen, Cat DAL1100) was added for 6 h, and the plates were read with a fluorescence microplate reader at 546/580 nm (excitation/emission). For PBMC proliferation, cells were plated and activated as above but incubated for only 16 h prior to addition of Alamar Blue. Plates were read after 6 h.

Row | Compound | outcome | AC50
1 | Cc1cccc(C)c1N | inactive | 
2 | CCC(C)c1cc([N+](=O)[O-])cc([N+](=O)[O-])c1O (stereo not given) |  | 29.2 µM (active)
3 | CCSC(=O)N(CC)C1CCCCC1 | inactive | 
4 | O=C(NC(=O)c1cc(F)c(F)cc1Cl)Nc1cc(F)ccc1N1CCC(C(=O)O)CC1 | inactive | 
5 | Oc1c(Cl)c(Cl)c(Cl)c(Cl)c1Cl | inactive | 34.4 µM (active)
6 | C=CC(N)=O | inactive | 
7 | O=C(O)C(F)(F)C(F)(F)C(F)(F)C(F)(F)C(F)(F)C(F)(F)C(F)(F)C(F)(F)F | inactive | 44.1 µM (active)
8 | Cc1ccc(O)c(C)c1 | inactive | 
9 | c1cc2ccc3cccc4ccc(c1)c2c34 | inactive | 
10 | CC#Cc1cc(C)nc(Nc2ccccc2)n1 | inactive | 
11 | Nc1ccc(-c2ccc(N)cc2)cc1 | inactive | 
12 | C[C@]12CCC(=O)C=C1CC[C@@H]1[C@@H]2CC[C@@]2(C)[C@H]1CC[C@]2(C)O | inactive | 
13 | CCOC(=O)C(O)(c1ccc(Cl)cc1)c1ccc(Cl)cc1 |  | 30.3 µM (active)
14 | CC(C)(c1ccccc1)c1ccc(O)cc1 |  | 36.3 µM (active)
15 | CN(C)c1nc(=O)n(C2CCCCC2)c(=O)n1C | inactive | 
16 | CCOCCOC(C)=O | inactive | 
17 | C=CC(=O)NCNC(=O)C=C | inactive | 
18 | Cc1ccccc1[N+](=O)[O-] | inactive | 
19 | COS(=O)(=O)OC | inactive | 

Row | Compound | outcome | AC50
20 | O=C(O)C(F)(F)C(F)(F)C(F)(F)C(F)(F)C(F)(F)C(F)(F)C(F)(F)C(F)(F)C(F)(F)F | inactive | 45.7 µM (active) and 45.5 µM (active)
21 | COc1ccc(O)c(C(C)(C)C)c1 | inactive | 
22 | Sc1ccccc1 | inactive | 
23 | C1CC2OC2CC1C1CO1 (stereo not given) | inactive | 
24 | Oc1ccc(Cl)cc1Cl | inactive | 
25 | Oc1ccc(C(c2ccc(O)cc2)(C(F)(F)F)C(F)(F)F)cc1 |  | 20.2 µM (active)
26 | ClC(Cl)=C(c1ccc(Cl)cc1)c1ccc(Cl)cc1 |  | 26.6 µM (active)
27 | O=S(=O)(O)C(F)(F)C(F)(F)C(F)(F)C(F)(F)F | inactive | 
28 | CCOP(=S)(OCC)SCSC(C)(C)C | inactive | 
29 | CC(c1ccc(O)cc1)(c1ccc(O)cc1)c1ccc(O)cc1 | inactive | 
30 | Cc1cc(-c2ccc(N)c(C)c2)ccc1N | inactive | 
31 | CCC(C)(CC)c1cc(NC(=O)c2c(OC)cccc2OC)on1 | inactive | 
32 | Nn1cnnc1 | inactive | 
33 | CCCCCCOC(=O)c1ccccc1C(=O)OCCCCCC | inactive | 
34 | O=C(O)C(F)(F)C(F)(F)C(F)(F)C(F)(F)C(F)(F)F | inactive | 
35 | Clc1ccc(Cl)cc1 | inactive | 
36 | c1ccc(-c2ccccc2)cc1 | inactive | 
37 | O=C(NC(=O)c1c(F)cccc1F)Nc1cc(Cl)c(OC(F)(F)C(F)F)c(Cl)c1 | inactive | 

Source: PubChem BioAssay (EPA / NIEHS)
